Records with an inconclusive call do not appear. Entries that show only a call come without a potency. Active and inactive are the calls of the source. Calls follow the shape of the dose curve; as a rule, active = well fitted cell-killing curve with a large enough effect; inconclusive = small, poorly fitted or top-dose-only effect; inactive = flat fitted curve, though single readings scatter.
Experiment: Cell Viability - LYMP1-002 - Assay at 40 hr (AID 994); also: nearly all actives have a fitted effect of over 60% in size
Settings: LYMP1-002 lymphoblastoid cell viability; series mostly up to 92.2 µM
From the text: NIH Chemical Genomics Center [NCGC]
NIH Molecular Libraries Screening Centers Network [MLSCN]
National Institutes of Environmental Health Sciences [NIEHS]
National Toxicology Program [NTP]
We have developed a 1536-well cell-based assay for quantitative high throughput screening (qHTS) against a number of cell lines to determine in vitro cytotoxicity of small molecules. This particular assay uses a human lymphoblastoid cell line (LYMP1-002) purchased from Coriell Institute for Medical Research.
NCGC Assay Protocol Summary:
The CellTiter-Glo luminescent cell viability assay (Promega) is a homogeneous method to measure the number of viable cells in culture. The end point readout of this assay is based on quantitation of intracellular ATP, an indicator of metabolic activity, using the luciferase reaction. Luciferase catalyzes the oxidation of beetle Luciferin to oxyluciferin and light in the presence of ATP. The luminescent signal is proportional to amount of ATP present.
Using the CellTiter-Glo luminescent cell viability assay, the amount of cellular ATP was measured in the lymphoblastoid cell line with complete culture medium following compound treatment for 40 hours. The assay was performed in opaque white Kalypsys 1536-well plates. In the screen, tetraoctylammonium bromide was used as positive control. Library compounds were measured for their ability to cause acute toxicity in the cell line, as reflected by a decrease in intracellular ATP levels, in a concentration-dependent manner. […] AC50 values were determined from concentration-response data modeled with the standard Hill equation.
qHTS protocol for CellTiter Glo lymphoblastoid cellular assay
[Step] [Parameter] [Value] [Description]
1. Reagent; 5 uL; 2500 lymphoblastoid cells/well
2. Time; 5 hr; 37 C incubation
4. Controls; 23 nL; Tetraoctylammonium bromide 6.4pM to 92 uM
5. Time; 40 hr; 37 C incubation
6. Reagent; 5 uL; CellTiter Glo reagent
7. Time; 30 min; Room Temperature
8. Detection; Luminescence; Viewlux plate reader
Keywords: cell viability, cytotoxicity, lymphoblastoid cell line, luminescence, NTPHTS, NTPHTS_NCGC, NIEHS, DSSTox, MLSMR, MLSCN, NIH Roadmap, qHTS, NCGC
In the case of `c1cnc2c(c1)ccc1cccnc12`, the Potency is reported as 12.6 µM (active).
For `NCCO`, the Potency was “inactive”.
For `CC1(C)S[C@@H]2[C@H](NC(=O)[C@H](N)c3ccccc3)C(=O)N2[C@H]1C(=O)O`, the Potency was “inactive”.
With `CN(C)CCC(c1ccc(Cl)cc1)c1ccccn1` (configuration not stated) the Potency was “inactive”.
With `Nc1ccc(O)c([N+](=O)[O-])c1` the Potency was “inactive”.
In the case of `N=C1N=C(N)c2cc3ccccc3cc21`, the Potency is reported as 39.8 µM (active).
In the case of `CCCOC(=O)c1ccc(O)cc1`, the Potency is reported as “inactive”.
In the case of `O=c1cc(-c2ccccc2)oc2ccccc12`, the Potency is reported as “inactive”.
In the case of `COc1cc(CNC(=O)CCCC/C=C/C(C)C)ccc1O`, the Potency is reported as “inactive”.
For `CN1CCC[C@H]1c1cccnc1`, the Potency was “inactive”.
For `CN(C)c1ccc(N=NS(=O)(=O)O)cc1`, the Potency was “inactive”.
For `CN(C)c1ccc(C(=C2C=CC(=[N+](C)C)C=C2)c2ccccc2)cc1`, the Potency was 1 µM (active).
For `Nc1ccc(O)c(C(=O)O)c1`, the Potency was “inactive”.
In the case of `CC(C)NCC(O)COc1cccc2ccccc12` (configuration not stated), the Potency is reported as “inactive”.
With `Nc1ccc([N+](=O)[O-])cc1O` the Potency was “inactive”.
For `O=C(O)c1cc(O)c(O)c(O)c1`, the Potency was “inactive”.
In the case of `COc1cc(/C=C/C(=O)CC(=O)/C=C/c2ccc(O)c(OC)c2)ccc1O`, the Potency is reported as 39.8 µM (active).
In the case of `c1ccc2sc(SSc3nc4ccccc4s3)nc2c1`, the Potency is reported as “inactive”.
In the case of `S=c1[nH]c2ccccc2s1`, the Potency is reported as “inactive”.
With `Nc1nc2ccc([N+](=O)[O-])cc2s1` the Potency was “inactive”.
For `CCCCCCCCCCCCCCCCCC(=O)O`, the Potency was “inactive”.
In the case of `O=C(O)/C=C\C(=O)O`, the Potency is reported as “inactive”.

Source: PubChem BioAssay (NCATS)
Potency is read from the fitted curve at half-maximal effect.
